59 molecules from PubChem BioAssay AID463173 (ICCB-Longwood Screening Facility, Harvard Medical School, 2010) can be followed below.

In all, about 52,000 compounds went through this assay and about 4,300 (8.3%) were called active. Cut-off read from the data, not from the text of the source: active = survival mostly below about 52% (no sharp cut-off); inactive = mostly above about 56%. Only a selection was taken, and actives are over-represented in it overall.

The test system of this test is DeltatarO mutant. Briefly: S. aureus survival, RN4220 and DeltatarO strains – OD600, teichoic acid synthesis inhibitors, primary screen (AID 463173). To be noted: S. aureus RN4220 wild type/DeltatarO growth, OD600, 18 h, active compounds read low, screened at 18.75 µg/mL (by protocol).
With `N#Cc1cn(-c2ccccc2)nc1-c1cccnc1`, the survival was 73% (inactive).

For the molecule `Cc1ccc(C(=O)N2CCN(c3ccccc3)CC2)cc1`, the survival is 87% (inactive).

`Cc1cc(C)cc(OCC(=O)NCCN2CCOCC2)c1`: the survival was 67% (inactive).

Consider `COc1ccc(NC(=O)c2c(NC(=O)COc3ccccc3)sc3c2CCC(C(C)(C)C)C3)cc1` (centres undefined), for which the survival is 75% (inactive).

`Cc1ccc(N2C(=O)C(CC(=O)Nc3ccc(F)cc3)N(Cc3ccc4c(c3)OCO4)C2=O)cc1` (centres undefined): the survival is 70% (inactive).

For `Cn1c(-n2cccc2)c(-c2c(-c3ccccc3)[nH]c3c2c(=O)[nH]c(=O)n3C)c(=O)[nH]c1=O`, the survival was 60% (inactive).

`CCOc1cc(CNC(=O)C2COc3ccccc3C2)cc(OCC)c1OCC` (centres undefined): the survival is 69% (inactive).

Take `CCOc1cc(OCC)cc(C(=O)Nc2cccc(-c3nc4ccccc4[nH]3)c2)c1`: the survival is 36% (active).

In the case of `CN1C(C(=O)Nc2ccc(OC(F)(F)F)cc2)=CC(c2cccs2)=NS1(=O)=O`, the survival was 31% (active).

Turning to `Cc1nc2c(c(C)nn2-c2ccccc2)c(C)c1CCC(=O)NCc1ccccc1`, the survival was 70% (inactive).

In the case of `COc1ccccc1CNc1nc2ccccc2c2nc(-c3cccc(C)c3)nn12`, the survival is 24% (active).

As to `COc1ccccc1-c1noc(-c2ccc(N(C)Cc3ccccc3)c([N+](=O)[O-])c2)n1`, the survival was 36% (active).

As for `O=C(Nc1ccc(N2CCC(c3ccccc3)C2)c(C(=O)O)c1)c1ccc(Cl)cc1` (centres undefined), the survival was 60% (inactive).

Consider `O=C(Nc1nnc(S(=O)(=O)N2CCCCCC2)s1)c1ccccc1Cl`, for which the survival was 38% (active).

`CC1(C)OC(c2ccccc2)CC1=O` (centres undefined): the survival was 110% (inactive).

As to `COc1ccc(Cl)cc1NC(=O)CSc1nc(-c2cccs2)cc(C(F)(F)F)n1`, the survival is 35% (active).

On to `COc1ccc(N2CCN(S(=O)(=O)c3c(C)nc4sc(C)cn4c3=O)CC2)cc1`, for which the survival was 92% (inactive).

Take `Cn1cc(S(=O)(=O)c2ccc(Cl)cc2)c(=O)c2cc(F)c(N3CCCC3)cc21`: the survival is 73% (inactive).

For the molecule `Cc1ccc2oc(=O)n(CCCOc3ccccc3Cl)c2c1`, the survival was -4% (active).

In the case of `COc1ccc(OC)c(NC(=O)c2c(NCc3sccc3C)sc3c2CCCCC3)c1`, the survival is 78% (inactive).

Regarding `O=C(Nc1cccc(F)c1)c1ccc(-c2ccccc2)s1`, the survival was 82% (inactive).

Take `Cc1ccc2nc(-c3ccccc3O)c(Nc3ccccc3C)n2c1`: the survival was 92% (inactive).

For the molecule `Cc1ccc(NS(=O)(=O)c2ccc3nc(-c4ccccc4)[nH]c3c2)c(Br)c1`, the survival was 79% (inactive).

For the molecule `CCCCc1cc(=O)oc2cc(C)c3c(C(C)(C)C)coc3c12`, the survival was 102% (inactive).

As to `Cc1cc2nnc(SCc3ccc(F)cc3)n2c2ccccc12`, the survival is -1% (active).

Turning to `CCOC(=O)c1c(S(=O)(=O)N2CCCC(C(=O)Nc3cc(C)ccc3OC)C2)c(C)n(C)c1C` (centres undefined), the survival is 75% (inactive).

`CN(C)c1ccc(C(CNS(=O)(=O)c2ccc(F)cc2)N2CCCC2)cc1` (centres undefined): the survival is 106% (inactive).

Regarding `CCSc1ncc(Cl)c(C(=O)N(Cc2ccccc2)Cc2ccco2)n1`, the survival is 106% (inactive).

For the molecule `Cc1ccc(NC(=O)/C=C/c2ccc(C)o2)c(C)c1`, the survival was 46% (inactive).

For `Cc1cc(C)c2c(-n3cccc3)c(C(=O)NCc3cccc(F)c3)sc2n1`, the survival was 66% (inactive).

For `COc1ccc(NC(=O)C2CCC(CNS(=O)(=O)c3ccc(Br)s3)CC2)c(OC)c1` (centres undefined), the survival was 74% (inactive).

Turning to `O=C(Cn1cnc(S(=O)(=O)N2CCCC2)c1)Nc1cccc(F)c1`, the survival is 91% (inactive).

`COC(=O)c1c(N)n(-c2cc(Cl)cc(Cl)c2)c2nc3ccccc3nc12`: the survival is 44% (active).

As for `CCOc1cc(CNC(=O)c2ccc(Cn3c(=O)c4cccn4c4cccnc43)cc2)ccc1OC`, the survival was 52% (active).

`COCCCNC(=O)c1nn(-c2ccc(C)cc2)nc1CO`: the survival was 82% (inactive).

Regarding `Cc1cccc(NC(=O)c2cccc(N3CCCS3(=O)=O)c2)c1`, the survival was 78% (inactive).

Consider `Cc1cc(C)cc(NC2=CC(c3cccc(F)c3)N(c3cc(C)cc(C)c3)C2=O)c1` (centres undefined), for which the survival is 87% (inactive).

Consider `CCSc1ncc(Cl)c(C(=O)N(Cc2ccccc2)c2ccc(OC)cc2)n1`, for which the survival is 100% (inactive).

In the case of `Cc1nn(-c2ccccc2)c(=O)c2ccccc12`, the survival was 92% (inactive).

`COc1ccc(CNC(=O)C2CCC(CNS(=O)(=O)c3ccc4c(c3)CCCC(=O)N4)CC2)cc1` (centres undefined): the survival is 87% (inactive).

`CCCSc1nc2sc3c(c2c(=O)n1-c1cccc(Br)c1)CC(C)(C)OC3`: the survival was 61% (inactive).

For the molecule `Cc1ccc(OCC(=O)Nc2nnc(SCc3cc(=O)n4cc(C)ccc4n3)s2)cc1`, the survival was 6% (active).

On to `CS(=O)(=O)N(CC(=O)NCCc1ccccc1)c1cc(C(F)(F)F)ccc1Cl`, for which the survival was 68% (inactive).

As to `COc1ccc(OC)c(N=c2oc3cc(O)ccc3cc2C(=O)Nc2ccccn2)c1`, the survival is 70% (inactive).

Regarding `Cc1ccc(Cl)cc1NC(=O)C1CCC(CNS(=O)(=O)c2cccc3nsnc23)CC1` (centres undefined), the survival is 100% (inactive).

In the case of `CCc1ccc(NC(=O)c2cc(S(=O)(=O)N3CCCCC3)c[nH]2)cc1`, the survival was 105% (inactive).

Consider `O=C(Nc1ccc(Cl)cc1Cl)c1cc(S(=O)(=O)N2CCN(c3ccccc3F)CC2)ccc1F`, for which the survival is 102% (inactive).

For `COc1ccccc1Cn1cc(C(=O)c2ccc(Cl)cc2)c(=O)c2ccccc21`, the survival is 83% (inactive).

Regarding `CCCCOc1nnc(-c2ccc(OCC)cc2)c2ccccc12`, the survival was -12% (active).

For `Cc1ccc2nc(N3CCN(c4ccccc4)CC3)c3nnnn3c2c1`, the survival is 88% (inactive).

As to `Cc1ccc(CNC(=O)c2oc3ccc(S(=O)(=O)N4CCC(C)CC4)cc3c2C)cc1`, the survival was 57% (inactive).

With `CCOc1cccc(OCCCn2c(-c3ccc(Br)cc3)nc3ccccc3c2=O)c1`, the survival was 64% (inactive).

In the case of `COc1ccccc1NC(=O)CSc1nc(-c2ccccc2F)nc2cc(=O)[nH]n12`, the survival is 71% (inactive).

Turning to `COc1ccc(Cc2nc3ccc(C(=O)NCc4cc(Br)ccc4OC)cc3o2)cc1`, the survival was 93% (inactive).

Take `CCc1ccccc1NC(=O)Cn1nc(C(F)(F)F)c2c1CCC2`: the survival was 75% (inactive).

With `Cc1ccc(Cl)cc1N1CCN(C(=O)c2ccc(NC(=O)c3nsc4ccccc34)cc2)CC1`, the survival was 6% (active).

For the molecule `Cc1c(C(=O)NCc2ccc(Cl)cc2)oc2ccc3c(c12)C(=O)CC(C)(C)O3`, the survival is 53% (active).

Consider `COc1ccccc1NC(=O)CC(C)n1nc(C)cc1C` (centres undefined), for which the survival is 67% (inactive).

On to `Cc1cc2c(cc1NC(=O)c1ccccc1Cl)n(C)c(=O)c(=O)n2C`, for which the survival is 79% (inactive).
